Compounds with a hit are over-represented: about 21% of the library has one in this group of screens.
IL1B secr inh: qHTS for Inhibitors of Inflammasome Signaling: IL-1-beta AlphaLISA Primary Screen; THP-1 LPS/ATP IL-1B secretion, AlphaLISA, 16 h; active compounds read low; activity change, % at 57.5 µM; 360,000 compounds, 4.7% hits; AID 743279, 2014; in the data active = activity change below about -50%; inconclusive = mostly about -30% to -49%
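THP-1 cells pretreated 1 hr with compounds (up to 57.5 uM final), then stimulated with LPS (250 ng/mL final) plus ATP (1.25 mM final); secreted IL-1B measured by AlphaLISA after 16 hr, decreased signal indicating inhibition.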
DT40 TDP1 CPT: qHTS for Inhibitors of human tyrosyl-DNA phosphodiesterase 1 (TDP1): qHTS in cells in presence of CPT; chicken DT40 Tdp1-/-;hTDP1 cells + 20 nM CPT, ATP luminescence, 48 h; Potency, µM (doses to about 46.2 µM), usual class: inhibitors; 420,000 compounds, 12% hits; AID 686979, 2013; also: nearly all actives have a fitted effect of over 55% in size
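Chicken DT40 Tdp1-/- cells complemented with human TDP1, 400 cells/well, exposed to compounds plus 20 nM camptothecin for at least 48 h at 37 C; viability read as ATP content by CellTiter-Glo luminescence.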
D3 ag: qHTS of D3 Dopamine Receptor Agonist: qHTS; D(3) dopamine receptor (Homo sapiens), P35462; max activation, %; 410,000 compounds, 0.58% hits; D3R DiscoveRx beta-arrestin cells, luminescence, 90 min; AID 652048, 2013; in the data active = max activation above about 30%
Target sequence (P35462 whole entry, looked up): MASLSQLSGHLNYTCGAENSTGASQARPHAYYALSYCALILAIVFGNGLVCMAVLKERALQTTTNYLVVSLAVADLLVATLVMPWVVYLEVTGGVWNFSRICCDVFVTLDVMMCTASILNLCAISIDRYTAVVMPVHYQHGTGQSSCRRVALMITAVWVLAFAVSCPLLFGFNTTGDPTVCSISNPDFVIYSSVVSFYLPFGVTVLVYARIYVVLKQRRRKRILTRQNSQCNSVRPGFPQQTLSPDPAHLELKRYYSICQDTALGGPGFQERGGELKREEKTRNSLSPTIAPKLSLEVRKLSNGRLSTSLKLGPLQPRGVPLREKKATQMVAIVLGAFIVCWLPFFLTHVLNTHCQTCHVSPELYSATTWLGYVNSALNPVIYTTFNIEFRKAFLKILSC
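Cells at 1500/well, incubated overnight, then treated with pinned compounds (dopamine as control) for 90 min at 37 degrees C. DiscoveRx reagent added for 30 - 60 minutes at room temperature; luminescence read.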
ClpP mod: qHTS Assay for Activators of ClpP; purified B. subtilis ClpP, FRET peptide cleavage, 20 min; Potency, µM (titrated, usually from 57.5 µM); 340,000 compounds, 1.9% hits; AID 651965, 2013; active = well fitted falling curve with a large enough effect; inconclusive = small, poorly fitted or top-dose-only effect; inactive = no such curve, though single readings can be large or run the other way; also: the source files actives as falling curves though it sought activators and does not explain the sign; nearly all actives have a fitted effect of over 65% in size
Target sequence (P80244 whole entry, looked up): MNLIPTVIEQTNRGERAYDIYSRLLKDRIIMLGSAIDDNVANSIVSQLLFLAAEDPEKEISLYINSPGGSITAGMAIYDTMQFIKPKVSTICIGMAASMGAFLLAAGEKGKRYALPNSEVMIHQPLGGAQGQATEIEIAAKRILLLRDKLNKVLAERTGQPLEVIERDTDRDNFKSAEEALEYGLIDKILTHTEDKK
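ClpP 10 microg/mL final, pH 8 Tris/KCl buffer with BSA, glycerol, Tween-20; compound pinned in; FRET-FV substrate; RT 20 min; Ex320/Em430; ΔFRET vs ADEP 5.8 microM, DMSO, no enzyme.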
DT40 TDP1 no CPT: qHTS for Inhibitors of human tyrosyl-DNA phosphodiesterase 1 (TDP1): qHTS in cells in absence of CPT. AID 686978, 2013. Potency, µM (doses to about 46.2 µM), usual class: inhibitors. 420,000 compounds, 15% hits. DT40 Tdp1-/- hTDP1 cells, no CPT, ATP luminescence, 48 h; also: nearly all actives have a fitted effect of over 55% in size
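A cellular qHTS used chicken DT40 cells lacking endogenous Tdp1 but carrying stably transfected human TDP1. Compounds were applied without camptothecin, and cell growth kinetics were judged by ATP-dependent luminescence after ≥48 hr.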
DRD3 antagonist: qHTS of D3 Dopamine Receptor Antagonist: qHTS. max response, negative = inhibition, %. D(3) dopamine receptor (Homo sapiens), P35462. D3R cells, DiscoveRx beta-arrestin luminescence, antagonist mode; active compounds read low. 360,000 compounds, 2.5% hits; in the data active = max response below about -50%; inconclusive = no clear call, values can overlap the other calls
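Cells plated overnight at 1500 cells/well, then exposed to library compounds with dopamine controls for 90 minutes at 37 degrees C. DiscoveRx reagent added for 30–60 minutes at room temperature; luminescence read, quantitative HTS format.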
A number is an active result; – = inactive; ? = inconclusive; · = not tested or not shown; [ ] = remark or other dose. Unless noted, calls follow the shape of the dose curve; as a rule, active = well fitted inhibition curve with a large enough effect; inconclusive = small, poorly fitted or top-dose-only effect; inactive = flat fitted curve, though single readings scatter.

SMILES | IL1B secr inh | DT40 TDP1 CPT | D3 ag | ClpP mod | DT40 TDP1 no CPT | DRD3 antagonist
Cc1cc(Nc2cccc(C(F)(F)F)c2)nc2ccc(NC(=O)c3cncc(Br)c3)cc12 | · | 5.8µM | – | – | 5.2µM | ·
CS(=O)(=O)N(CC(=O)Nc1ccccc1F)C1CCCCC1 | – | – | – | – | – | –
Cc1cccc(NC(=O)CSc2nc(C3CC3)nc3ccccc23)c1 | – | ? | – | · | ? | –
COc1ccc([C@H]2CC(=O)C=C(c3ccc(Br)c4ccccc34)C2)cc1 | – | – | – | – | – | –
CCOC(=O)c1cccc(NC(=O)C2CCC(CNc3c(N4CCOCC4)c(=O)c3=O)CC2)c1 (configuration not stated) | – | – | – | – | – | –
CC1(C(=O)NCC2CC2)Cc2c(-c3cccc(C(F)(F)F)c3)ccnc2O1 (configuration not stated) | – | 5.8µM | – | – | 5.8µM | –
COc1ccc2[nH]c3c(=O)n(CCCN4CCOCC4)cnc3c2c1 | – | – | – | – | – | –
CN(C)c1ccc(/C=C/c2ccnc3c(-c4ccccc4)cccc23)cc1 | · | 11µM | · | – | ? | ·
Fc1ccc2c(c1)c1n[nH]c(=S)nc1n2CCc1ccccc1 | – | ? | – | – | ? | –
O=C(COc1ccc(F)cc1)Nc1c(C(=O)N2CCC(N3CCCCC3)CC2)oc2ccccc12 | ? | ? | – | – | 7.31µM | –
COC(=O)[C@@H]1CCCN1C(=O)c1c(OC)cc(=O)n2c1CCN(Cc1ccc3c(c1)OCCO3)CC2 | · | – | · | · | – | ·
Cc1cc2c(c(/C=C/C(=O)c3ccccc3)c1)OC1(C=C2)Oc2ccccc2C(=O)N1C (configuration not stated) | -104 | ? | – | · | 26µM | –
CCOc1ccc(NC(=S)Nc2ccc(OCC)cc2)cc1 | -80 | – | – | · | – | –
Cc1ccc(-n2nc(C(=O)O)nc2-c2ccccc2)cc1 | – | – | – | – | – | -51
O=C(NCc1cccnc1)C(=O)NCC1OCCCN1S(=O)(=O)c1ccc(F)cc1 (configuration not stated) | – | – | – | – | – | –
Cc1ccc(/C=C2\SC(=S)N(/N=C/c3cc([N+](=O)[O-])ccc3O)C2=O)o1 | – | ? | – | – | ? | -75
Cc1ccc(C)c(-n2sc3ccc(F)cc3c2=O)c1 | -106 | 3.3µM | – | – | 3.7µM | -81
CC1=NN(C(N)=S)C(=O)C1N=Nc1c(Cl)cc([N+](=O)[O-])cc1Cl (configuration not stated) | – | ? | – | – | 16µM | ?
Cc1nc(NCCOc2ccccc2)sc1C(=O)Nc1ccccc1 | – | ? | – | – | ? | –
CCc1ccc(Nc2sc(C(=O)c3ccccc3)c(N)c2S(C)(=O)=O)cc1 | · | ? | – | – | ? | ·
S=C1NC2(CCCCC2)Nc2ccccc21 | – | ? | – | – | ? | –
CN(C)C(=O)CSc1nc2ccc(C(=O)c3ccccc3)cc2[nH]1 | – | – | – | – | ? | –
COc1ccc(C=C(C(=O)c2ccccc2)c2ccccc2)cc1 | – | ? | – | – | ? | –
CCCN(CC(=O)Nc1ccccc1C)C(=O)c1cccc(S(=O)(=O)N2CCN(c3ccccc3)CC2)c1 | – | ? | – | – | ? | –
CC(/C=N/NC(=O)c1nn(C)c(C)c1Br)=C\c1ccccc1 | – | – | – | – | – | –
SMILES | IL1B secr inh | DT40 TDP1 CPT | D3 ag | ClpP mod | DT40 TDP1 no CPT | DRD3 antagonist
Cc1noc(C)c1-c1nc(NCCN2CCOCC2)c2ccccc2n1 | · | – | · | · | – | ·
Cc1cc(C)cc(NC(=O)CN2CCc3ccccc3C2)c1 | – | – | – | ? | – | -66.7
CCOc1cc2c(cc1OCC)C(c1c(F)cccc1Cl)CC(=O)N2 (configuration not stated) | · | ? | – | – | ? | ·
O=C(C1=C(O)C(=O)N(CCN2CCOCC2)C1c1cccc([N+](=O)[O-])c1)c1cccs1 (configuration not stated) | – | – | – | · | – | ?
O=C(c1ccccc1)N1CCN(CC(O)COC2CCCCC2)CC1 (configuration not stated) | – | – | – | – | – | ?
Cc1nc2cc(NC(=O)[C@@H]3C[C@@H](Sc4ccccn4)CN3C3CCCCCC3)ccc2s1 | · | –[9.04 µM] | · | · | – | ·
COc1ccc(OCCN(C)Cc2c(O)ccc3ccccc23)cc1 | ? | – | – | · | – | –
CCc1ccc(CNC(=O)c2ccc(NC(=O)N3CC(C)Sc4ccccc43)cc2)cc1 (configuration not stated) | · | 10.3µM | – | – | 9.2µM | ·
Cc1ccc(C(=O)CSc2ccc(-c3cccnc3)nn2)cc1 | – | – | – | · | ? | –
CC(=O)Nc1nonc1-c1nnc(SCc2ccc(F)cc2)n1C | · | – | – | – | ? | ·
COc1cc(C(=O)NCCNc2nc3cc(C)ccc3cc2C#N)cc(OC)c1OC | – | ? | – | – | 16µM | –
CCOC(=O)c1c(NC(=O)C2=COCCO2)sc2c1CCN(C(=O)OC)C2 | – | ? | – | ? | 18µM | –
Cc1c(C(=O)Nc2nc(-c3ccc(F)cc3)ns2)oc2ccc(Cl)cc12 | · | – | – | ? | – | ·
COc1ccc2c(c1)Sc1ccccc1N2CCN(C)C | ? | ? | – | – | – | -81
CCN(CC)CCN1c2ccccc2Sc2ccccc21 | – | ? | – | – | ? | ?
Cc1ccc(-c2c[n+]3c(n2-c2ccccc2)SCC3)cc1 | – | 3.3µM | – | – | 2.3µM | –
COc1ccc(C2=NN(C(=O)CSc3ncccn3)C(c3ccc(C)cc3)C2)cc1 (configuration not stated) | – | ? | – | – | 18µM | –

High-throughput results deposited in PubChem BioAssay by National Center for Advancing Translational Sciences (NCATS).
